This note sets out measurements from the OligoGym collection.
Further: reference of the scale not given here.

The first assay deals with DTX1. Briefly: pooled miR-30 sensor sort-seq; sequence = guide strand. The note with it: shRNA.
In turn, TTGCGGTGAACTTCTTCCCGGG showed a sensor-assay potency score (higher = more potent) of -0.0133.
The same measure, in the same setting: next, TCTTCGAACCACATCCTCGGGA: -0.159.
For TGAGGTTGGATCCAAACTCGGT, the sensor-assay potency score (higher = more potent) was -0.565.

Another assay concerns the target DTX3L. Described as above. The following applies: shRNA.
TAGCTCTCCAGCTTCCTTCGTA had a sensor-assay potency score (higher = more potent) of 0.0161.
Take TAGAACATACTGCTTCGCCTTT: the sensor-assay potency score (higher = more potent) was -0.506.
Still for that read-out and setting: next, TTTTTCAACACTCTCTCCTTAG: -0.54; TTCGTCAACAAGTATTTGGTGC: 0.16.
The same measure, in the same setting: in the case of TTGAGGTCTCGTGTTCTTCTTT it was -0.195.
Still for that read-out and setting: in the case of TTGTGGTGAATATCATTCCAAG it was -1.27.
On to TTCGATCTCTGATATCTCCTGT, for which the sensor-assay potency score (higher = more potent) turned out to be 0.612.
The same measure, in the same setting: next, TTTGTGGTGAATATCATTCCAA: -0.425; TTGGAAGTCACCACACACCTTC: 0.463.
For the sequence TATTCTTTCAATGTCTTGGAAG, the sensor-assay potency score (higher = more potent) was -0.89.
In the case of TAAAGAGACACATTCTTGCTTC, the sensor-assay potency score (higher = more potent) is 0.883.
Same read-out and setting: in the case of TTCCAGGGTATCTCTTTCCTGG it was -0.87.

In the next assay the target is DUSP22. The description is as above. The following applies: shRNA.
The sequence TACTTAAACTCTATGTTGCTTT yielded a sensor-assay potency score (higher = more potent) of -0.452.
TTTCTTTGAAATGTCTTGTCAG came in with a sensor-assay potency score (higher = more potent) of -0.0889.
With TTCTTTGAAATGTCTTGTCAGG, the sensor-assay potency score (higher = more potent) is -0.54.
TTAGTTCTCAACATAAACATGA returned a sensor-assay potency score (higher = more potent) of -0.0599.
The same measure, in the same setting: next, TTAACGAAAACATAGAGCTTTC: -0.995; AATATGTGTCACCTTGTTCTTG: -0.44.
ATACTGATGGACCTCATGCTTC had a sensor-assay potency score (higher = more potent) of -1.22.
On the same count and under the same terms, in the case of ATATGTGTCACCTTGTTCTTGC it was 0.858; in that of TTCACAGGAAGCAATCACGAGC, -0.769; in that of TCTTCCTTCAGCCACTGCCGAT, -1.53.

The target in another assay is DUSP3. The description is as above. The following applies: shRNA.
As for TGAGGTTGAACTCCTGTGTGTC, the sensor-assay potency score (higher = more potent) was 0.0433.
On the same count and under the same terms, in the case of AGACTTGACGTCCATCTTCTGC it was -1.63; in that of TTCTGCCGCATCATGAGGTAGG, -0.351; in that of TAGAAGTTGGCATTGGTGTTGA, 0.772.
Turning to TTGAACTCCTGTGTGTCGTTGG, the sensor-assay potency score (higher = more potent) was determined as 0.854.
The sequence TTCAAAGTAAGCGCTGAGGTTG yielded a sensor-assay potency score (higher = more potent) of -0.662.
For TTGGGGAGCGGCTATAACCTTC, the sensor-assay potency score (higher = more potent) is -1.39.
The same measure, in the same setting: next, ATTCTTTTGAGCCAAAGCCTGG: -1.5.
Same read-out and setting: next, TTCTTTTGAGCCAAAGCCTGGT: -0.51.
On the same count and under the same terms, in the case of TTGACGTGCATGAAGGACCTGC it was 0.645.
In turn, TTGACGTCCATCTTCTGCCGCA had a sensor-assay potency score (higher = more potent) of -0.0981.
Still for that read-out and setting: next, TCGTTGAGATCCTGCACCGAGA: -1.55; TTGCCCACGTAGATCCGCGGGG: -0.843.
In turn, TAGTTTCTGCAGCTTGGGGATG displayed a sensor-assay potency score (higher = more potent) of -1.37.
